From the supplement of paper PMC13380429

Tested on: Vero E6 infected with SARS-CoV-2
Test: inhibition of SARS-CoV-2 cytopathic effect; higher = more antiviral protection, active = above 15
Conditions: 48 h

Measured: inhibition of SARS-CoV-2 cytopathic effect

C=CC(=O)Nc1cc2c(Nc3ccc(F)c(Cl)c3)ncnc2cc1OCCCN1CCOCC1 [canertinib]
inactive: 1 nM 2.3% | 8.33 nM -2.25% | 100 nM -6.93% | 833.33 nM -13.4% | 10000 nM -20.1%

CCCC(C)C1(CC)C(=O)NC(=S)NC1=O (stereo not given) [thiopental]
inactive: 1 nM -0.77% | 8.33 nM 0.01% | 100 nM 0.2% | 833.33 nM 1.29% | 10000 nM 0.45%

CCCNC(C)C(=O)Nc1c(C)csc1C(=O)OC (stereo not given) [articaine]
inactive: 1 nM -0.23% | 8.33 nM 0.85% | 100 nM 0.42% | 833.33 nM 4.27% | 10000 nM -2.09%

CN1[C@@H]2CC[C@H]1C[C@@H](OC(=O)c1c[nH]c3ccccc13)C2 [tropisetron]
inactive: 1 nM -1.26% | 8.33 nM -1.1% | 100 nM 1.21% | 833.33 nM 1.27% | 10000 nM -1.17%

CCS(=O)(=O)N(Cc1cccnc1)c1cccc(-c2ccc(C#N)cc2)c1
inactive: 1 nM 1.24% | 8.33 nM 1.74% | 100 nM 1.23% | 833.33 nM 4.38% | 10000 nM 8.38%

C=CCN1CCc2nc(N)sc2CC1 [talipexole]
inactive: 1 nM -0.94% | 8.33 nM 1.41% | 100 nM 0.94% | 833.33 nM -0.07% | 10000 nM -2.07%

O=C(O)c1ccccc1S [o-mercapto-benzoic-acid]
inactive: 1 nM -1.65% | 8.33 nM -0.03% | 100 nM 0.12% | 833.33 nM -2.81% | 10000 nM -0.55%

COc1cc2c(c(OC)c1OC)-c1c(cc3c(c1OC)OCO3)CC(C)C(C)C2 (stereo not given) [schisandrin-B]
inactive: 1 nM -1.41% | 8.33 nM -0.34% | 100 nM -0.03% | 833.33 nM -1.73% | 10000 nM -1.42%

Cn1nc(-c2cccc(F)c2)n(C)c1=S [suritozole]
inactive: 1 nM 3.45% | 8.33 nM 1.68% | 100 nM 1.49% | 833.33 nM 1.52% | 10000 nM 1.85%

CCn1cc(C(=O)O)c(=O)c2cc(F)c(N3CCNCC3)cc21 [norfloxacin]
inactive: 1 nM 2.7% | 8.33 nM 2.29% | 100 nM 3.02% | 833.33 nM -0.29% | 10000 nM 3.46%

CCCNCCc1ccc(NS(=O)(=O)c2ccc(OC(F)(F)F)cc2)cc1
inactive: 1 nM 2.87% | 8.33 nM 3.37% | 100 nM -0.23% | 833.33 nM 1.93% | 10000 nM -4.37%

O=C([O-])CN1CCN(CC(=O)[O-])CCN([C@H](CO)[C@H](O)CO)CCN(CC(=O)[O-])CC1.[Gd+3] (racemic) [gadobutrol]
inactive: 1 nM -1.29% | 8.33 nM 1.41% | 100 nM 0.03% | 833.33 nM 0.17% | 10000 nM 2.16%

NCc1ccccc1CC(=O)N[C@@H]1C(=O)N2C(C(=O)O)=C(CSc3nnnn3CC(=O)O)CS[C@H]12 [ceforanide]
inactive: 1 nM 0.96% | 8.33 nM 0.98% | 100 nM -0.17% | 833.33 nM 2.04% | 10000 nM 2.57%

CC(C)c1noc(N2CCC(COc3ccc(-c4ccc(S(C)(=O)=O)cc4)nc3)CC2)n1
inactive: 1 nM -1.46% | 8.33 nM -1.84% | 100 nM -1.48% | 833.33 nM -0.49% | 10000 nM -0.23%

c1cc2c(cc1[C@H]1OC[C@H]3[C@@H]1CO[C@@H]3c1ccc3c(c1)OCO3)OCO2 [sesamin]
inactive: 1 nM -1.62% | 8.33 nM -0.09% | 100 nM -0.37% | 833.33 nM 0.48% | 10000 nM -1.08%

CC(Oc1c(Cl)cccc1Cl)C1=NCCN1 (stereo not given) [lofexidine]
inactive: 1 nM 3.3% | 8.33 nM 3.14% | 100 nM 5.17% | 833.33 nM 7.76% | 10000 nM 1.15%

C[C@H](CSC(=O)c1ccccc1)C(=O)N1C[C@@H](Sc2ccccc2)C[C@H]1C(=O)O [zofenopril-calcium]
inactive: 1 nM 0.93% | 8.33 nM -2.52% | 100 nM -3.63% | 833.33 nM -4.57% | 10000 nM -1.54%

N[C@@H](Cn1oc(=O)[nH]c1=O)C(=O)O [L-quisqualic-acid]
inactive: 1 nM -3.6% | 8.33 nM 3.03% | 100 nM 2.21% | 833.33 nM -1.93% | 10000 nM 0.17%
